From PubChem
Sampled rows, rich in hits. Any-hit rate of the full collection: about 18%.
IL1B secr inh – inflammasome signaling inhibition, IL-1 beta readout. AID 743279. 360,000 tested, 4.7% active. activity change, % at 57.5 µM. THP-1 LPS/ATP IL-1B secretion, AlphaLISA, 16 h; active compounds read low; in the data active means activity change below about -50%; inconclusive means mostly about -30% to -49%
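Secreted IL-1B measured by AlphaLISA bead assay after 16 h compound exposure of THP-1 cells; compounds (final up to 57.5 uM) added 1 h before LPS (250 ng/mL) and ATP (1.25 mM) stimulation; lower signal means less secretion.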
Gal4-VP16 FLuc – inhibits Gal4-VP16 luciferase reporter, ROR gamma counter-screen. Drosophila S2 Gal4-VP16 UAS-luciferase, luminescence, 20 h. Potency, µM (top dose mostly 53.6 µM), for the others: top-dose activity, negative = inhibition, most hits filed as inhibitors. 310,000 tested, 3.5% active. AID 2546;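 further: Gal4-VP16 expression switched on by copper sulfate through the metallothionein promoter; potency means the concentration at half of the fitted maximal effect; nearly all actives have a fitted effect of over 50% in size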
TDP1 cell CPT – growth inhibition of DT40 Tdp1-/-;hTDP1 cells with camptothecin (screen for TDP1 inhibitors). chicken DT40 Tdp1-/-;hTDP1 cells + 20 nM CPT, ATP luminescence, 48 h. Potency, µM (series often up to 46.2 µM), without a hit: at the highest dose activity change, negative = growth inhibition, hits mostly inhibitors. 420,000 tested, 12% active. AID 686979; further: potency means the concentration at half of the fitted maximal effect; nearly all actives have a fitted effect of over 55% in size
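Chicken DT40 Tdp1-/- cells complemented with human TDP1, 400 cells/well, exposed to compounds plus 20 nM camptothecin for at least 48 h at 37 C; viability read as ATP content by CellTiter-Glo luminescence.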
LDHA block – blocks human lactate dehydrogenase A; P00338; purified LDHA, NADH/diaphorase-resazurin fluorescence; active compounds read low; activity change, % (values are at about 110 or 230 µM); AID 1347041; 480,000 tested, 0.15% active; in the data active means activity change below about -30%; inconclusive means mostly about -25% to -30%;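 further: plate controls were DMSO wells for no effect and wells without enzyme for full effect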
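Enzyme activity of human lactate dehydrogenase 5 (2 nM; 0.06 mM NADH, 0.2 mM pyruvate, 5 min, RT) is measured via a resazurin/diaphorase fluorescence readout of residual NADH.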
TDP1 cell noCPT – qHTS for Inhibitors of human tyrosyl-DNA phosphodiesterase 1 (TDP1): qHTS in cells in absence of CPT. AID 686978, 2013. Potency, µM (titrated, usually from 46.2 µM), without a hit: top-dose activity change, negative = growth inhibition, most hits filed as inhibitors. 420,000 tested, 15% active. DT40 Tdp1-/- hTDP1 cells, no CPT, ATP luminescence, 48 h; further: potency means the concentration at half of the fitted maximal effect; nearly all actives have a fitted effect of over 55% in size
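Growth kinetics read by CellTiter-Glo luminescence after ≥48 hr at 37 °C. Cells: DT40 Tdp1-/- stably carrying human TDP1, 400 per well, compound exposure in the absence of CPT (DMSO vehicle).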
RORgamma inh – ROR gamma (mouse) transcription inhibition | Potency, µM (highest dose often 53.6 µM), inactives show top-dose activity change, negative = inhibition, hits mostly inhibitors | AID 2551 | Drosophila S2 Gal4-RORgamma UAS-luciferase reporter, 20 h | P51450 | 310,000 tested, 5.4% active; further: potency means the concentration at half of the fitted maximal effect; nearly all actives have a fitted effect of over 60% in size
Target sequence (P51450 whole entry, looked up, the tested form may be a part): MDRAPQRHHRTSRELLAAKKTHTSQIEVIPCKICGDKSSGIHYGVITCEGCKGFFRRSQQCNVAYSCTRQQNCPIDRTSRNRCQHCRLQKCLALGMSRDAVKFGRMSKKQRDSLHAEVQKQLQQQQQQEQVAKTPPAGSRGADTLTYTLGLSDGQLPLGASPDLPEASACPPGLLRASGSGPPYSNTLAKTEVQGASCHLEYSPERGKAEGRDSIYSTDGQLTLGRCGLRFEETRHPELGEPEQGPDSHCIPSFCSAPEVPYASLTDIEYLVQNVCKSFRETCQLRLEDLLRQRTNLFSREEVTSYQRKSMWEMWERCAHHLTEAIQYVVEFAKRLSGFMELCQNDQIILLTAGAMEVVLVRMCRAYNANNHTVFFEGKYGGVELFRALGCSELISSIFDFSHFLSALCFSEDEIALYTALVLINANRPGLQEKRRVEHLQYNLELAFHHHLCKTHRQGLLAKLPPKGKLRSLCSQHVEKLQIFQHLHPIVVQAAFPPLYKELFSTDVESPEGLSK
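Schneider cells (Drosophila), stable Gal4 DBD–ROR gamma + UAS-luc; 1 hr cmpd preincubation; Cu2+ induction 700 uM final; 20 hr ambient; luminescence.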
Active calls of the source: *; ? = inconclusive; . = not tested or not shown; [ ] = another dose, or the depositor's remark. Unless noted, the call rests on the fitted dose curve; in most records, active means well fitted curve in the direction sought with a large enough effect; inconclusive means small, poorly fitted or top-dose-only effect, or another doubt; inactive means no such curve, though single readings can be large; an effect the other way counts as inactive or inconclusive. Unless noted, on the % scale 0 is the no-effect control and ±100 the full control effect.

SMILES | IL1B secr inh | Gal4-VP16 FLuc | TDP1 cell CPT | LDHA block | TDP1 cell noCPT | RORgamma inh
O=C(COc1cccc(Br)c1)Nc1ccc(N2CCOCC2)cc1N1CCOCC1 | 15 | . | 18µM* | 5 | ? | .
CC(=O)Nc1cccc(-c2ccnc3c2CC(C(=O)Nc2cccc(NS(C)(=O)=O)c2)O3)c1 (stereo not drawn) | -1 | . | -18% | -4 | -28% | .
COc1ccc(CCNC(=O)COc2cc(O)c3c(c2)OC(C)(C)CC3=O)cc1OC | -5 | -10% | ? | 3 | 18µM* | 0%
CC1(C)CC(=O)C/C(=N/NC(=O)COc2ccc(Cl)cc2Cl)C1 | -18 | -4% | -5% | 1 | -9% | -39%
C/C(=C\C(=O)c1ccc(Cl)cc1)Nc1ccc(Br)cc1 | -50* | . | -3% | 0 | -28% | .
COc1cccc(C2=CC(c3cc(OC)ccc3OC)n3nnnc3N2)c1 (stereo not drawn) | -77* | 24% | 7.3µM* | 1 | 6.5µM* | 7%
COc1cc2c(cc1NC(=O)CSc1nc3ccccc3o1)oc1ccccc12 | . | . | . | 4 | . | .
COCCNC(=O)c1cnn2c1NC(c1ccco1)CC2C(F)(F)F (stereo not drawn) | -4 | -7% | -2% | 0 | 1% | 25%
COc1cc(F)ccc1-c1ccc(=O)n(CC(=O)N2CCC(Cc3ccccc3)CC2)n1 | . | . | . | -1 | . | .
CCCn1cc(CN2CCC(C(=O)Nc3cccc(-c4cscn4)c3)CC2)c(C)n1 | -72* | 2% | ? | -2 | ? | 0%
COC(=O)Cc1c(C)c2ccc(OCC(=O)OCc3ccccc3)c(C)c2oc1=O | . | . | . | 12 | . | .
CSC(=S)N/N=C/c1ccccc1 | 25 | 3.2µM* | ? | 4 | ? | 1.4µM*
CCOc1ccc(CC(=O)Nc2cccc3cccnc23)cc1 | . | . | . | 5 | . | .
CC(C)CCNC(=O)c1cc2n(n1)CC(C)(C(=O)NCCC(C)C)N(C)C2=O (stereo not drawn) | . | . | . | 10 | . | .
CC1CN(S(=O)(=O)c2cccc(-c3csc(-c4ccccc4)n3)c2)CC(C)O1 (stereo not drawn) | -6 | 9% | ? | -6 | 26µM* | -1%
COc1cc(C2CC(c3cccs3)=NN2C(=O)CCl)ccc1OC(F)F (stereo not drawn) | -103* | 16µM* | 4.6µM* | -5 | 4.1µM* | ?
COc1cc(F)ccc1-c1csc(C(O)(c2ccccc2)C(F)(F)F)n1 (stereo not drawn) | ? | . | 23µM* | -9 | 15µM* | .
CC(C)c1ccc(/C=C(\C#N)C(=O)NC2CC2)cc1 | . | . | . | 6 | . | .
Brc1cccc(-c2noc(Cc3ccccc3)n2)c1 | . | . | . | 1 | . | .
O=C(NCc1cccs1)C(=O)NCC(c1ccco1)N1CCN(c2ccccc2F)CC1 (stereo not drawn) | 17 | -10% | 23µM* | -3 | ? | 11%
COc1ccccc1N1CCN(c2ccc(=O)n(CC(=O)Nc3cc(F)ccc3C)n2)CC1 | . | . | 15µM* | -1 | 23µM* | .
COc1cc(/C=C2/SC(=O)NC2=O)ccc1OC(=O)c1ccco1 | -22 | -6% | 16µM* | -3 | 16µM* | 36%
CCCCCCSc1ccc(-c2nc3ccc(Cl)cn3c2NCCCC)cc1OC | -15 | . | ? | 0 | ? | .
CCCSc1nc2c(c(=O)n(C)c(=O)n2C)n1C/C=C/c1ccccc1 | . | . | . | -17 | . | .
COc1ccc(NS(=O)(=O)c2ccc3c(c2)NC(=O)CCS3)cc1Cl | -1 | ? | 21µM* | -1 | 18µM* | ?
SMILES | IL1B secr inh | Gal4-VP16 FLuc | TDP1 cell CPT | LDHA block | TDP1 cell noCPT | RORgamma inh
COc1ccccc1Nc1nc(Cl)c(C=O)s1 | -53* | 9% | ? | -3 | ? | -19%
CCOC(=O)[C@]12CCC=C1N(Cc1cccc3ccccc13)C(=O)[C@H](CC(=O)NCCc1ccccc1OC)C2 | ? | . | ? | -3 | 18µM* | .
O=C(Nc1ccc(-c2nc3ccccc3[nH]2)cc1)c1c(F)c(F)c(F)c(F)c1F | -7 | -5% | -2% | -5 | -7% | -12%
CCOc1cc(/C=C2\NC(=O)NC2=O)cc(Cl)c1O | . | . | . | 6 | . | .
COc1ccc(-c2csc(NC(=O)CS(=O)(=O)c3ccccc3)n2)cc1OC | ? | . | ? | -1 | 16µM* | .
COc1ccc(-c2c3c(=O)n(C)c(=O)n(C)c3c3n2CCOC3c2coc3ccccc3c2=O)cc1 (stereo not drawn) | . | . | . | -5 | . | .
COc1cc(/C=C2/C(=N)N3C(c4ccccc4)=CSC3=NC2=O)ccc1OCC(=O)O | -5 | -10% | 21µM* | 1 | 15µM* | 20%
Cc1cc2oc(=O)cc(CSc3nnnn3C3CC3)c2cc1C(C)C | . | . | . | 3 | . | .
CCCOc1ccc(C(=O)Nc2cccc(-c3nc4ccccc4[nH]3)c2)cc1 | . | . | . | 0 | . | .
O=C(NCCNC(=O)c1cnccn1)c1ccc(Cl)c(Cl)c1 | 34 | 9% | 1% | -7 | -29% | 7%
N#Cc1ccccc1COC(=O)c1c(F)cccc1Cl | . | . | . | 3 | . | .
CC(C)C[C@H](NC(=O)c1[nH]cnc1C(=O)N[C@@H](C)c1ccccc1)C(=O)OC(C)(C)C | -4 | 0.63µM* | ? | 4 | ? | 0.63µM*
Cc1ccc(C(C)NC(=O)c2cc(C)oc2C)cc1 (stereo not drawn) | 7 | -6% | -28% | 0 | ? | 4%
COc1ccc(NC(=O)CSc2nncn3c2cc2oc(C)cc23)c(OC)c1 | . | . | . | 0 | . | .
CCCn1c(SCC(=O)C(C)(C)C)nc2ccccc21 | 31 | ? | 19% | 1 | -1% | 11µM*
Cc1ccccc1NC(=O)c1ccc2nc(N3CCOCC3)sc2c1 | -26 | ? | 18µM* | -6 | 15µM* | 6%
CC(C)CC(NC(=O)c1ccn(C)c(=O)c1)c1ccccc1 (stereo not drawn) | . | . | . | 6 | . | .
COC(=O)c1ccc(NC(=O)CN(c2cccc(C(F)(F)F)c2)S(C)(=O)=O)cc1 | . | . | 23µM* | -1 | 4.6µM* | .
CS(=O)(=O)c1nc(-c2ccc(F)cc2)cc(C(F)(F)F)n1 | -103* | 4.5µM* | 1.3µM* | -9 | 1.8µM* | 2.5µM*
CCc1ccccc1NC(=O)c1ccc(Cn2nc(N3CCN(c4ccccc4)CC3)ccc2=O)o1 | . | . | 15µM* | 2 | 12µM* | .
CCCN(Cc1ccc(C)cc1)C(=O)CSc1nnc(COc2ccccc2Cl)n1C | . | . | . | 14 | . | .
CC(C)(C)NC(=O)NC(=O)COc1ccc(Br)cc1Br | -6 | -17% | -26% | -4 | -30% | -6%[10 µM]
CCOC(=O)c1ccc(NS(=O)(=O)c2ccc3c(c2)oc(=O)n3C)cc1 | 8 | 0% | 3.7µM* | 2 | ? | ?
